{"source": "ChEMBL document CHEMBL4513146", "about": "“CO-ADD screening of Karazin Kharkiv National University (Ukraine) compounds”", "note": "Entries with a potency or affinity are not part of this list.", "data": [{"tested_on": "Cryptococcus neoformans", "settings": "Concentration 32 ug.mL-1; ASSAY_TEST Inhibition of Fungal Growth; detection method Resazurin; Absorption (OD600-OD570); plate type 384well; NBS; CORNING #3640", "units": {"Inhibition": "%"}, "values": [{"compound": "Cc1ccc(NC(=O)Cn2nc3c(Oc4ccccc4)nccn3c2=O)c(Br)c1", "Inhibition": -6.15}, {"compound": "COC(=O)c1ccc(CN(c2cccc(F)c2)S(=O)(=O)c2ccc3nncn3c2)o1", "Inhibition": -7.35}, {"compound": "CCc1ccc(N(Cc2cccc(OC)c2)S(=O)(=O)c2cccn3cnnc23)cc1", "Inhibition": -10.89}, {"compound": "CCc1ccc(N(Cc2ccc(F)cc2)S(=O)(=O)c2cccn3c(C)nnc23)cc1", "Inhibition": -7.64}, {"compound": "O=C(CSc1nnc2c(=O)n(-c3cccc(F)c3)ccn12)N1CCN(c2ccc(F)cc2)CC1", "Inhibition": -3.61}, {"compound": "COc1ccc(C(C)NC(=O)CCc2nnc3ccc(-c4ccc(C)cc4)nn23)cc1OC", "note": "(centres undefined)", "Inhibition": -54.1}, {"compound": "COc1ccc(-c2cc3c4nnc(SCC(=O)N(C)c5ccccc5)n4ccn3n2)cc1", "Inhibition": -11.25}, {"compound": "CCc1ccc(N(Cc2ccccc2F)S(=O)(=O)c2cccn3c(CC)nnc23)cc1", "Inhibition": -5.13}, {"compound": "COc1ccc(Cl)cc1NC(=O)CSc1nnc2c(=O)n(-c3ccc(C)c(C)c3)ccn12", "Inhibition": -9.59}, {"compound": "Cc1ccc(Cl)cc1NC(=O)Cn1nc2c(N3CCOCC3)nc3ccccc3n2c1=O", "Inhibition": -17.81}, {"compound": "COc1ccc(-c2cc3c4nnc(SCC(=O)Nc5cccc(C)c5C)n4ccn3n2)cc1", "Inhibition": -22.8}, {"compound": "O=c1c2sccc2n2c(=O)n(Cc3cccc(Br)c3)nc2n1Cc1cccs1", "Inhibition": -21.53}, {"compound": "COc1ccc(-c2cc3c4nnc(SCC(=O)Nc5ccccc5F)n4ccn3n2)cc1", "Inhibition": -26.1}, {"compound": "COc1ccc(NC(=O)c2ccc3nn(CC(=O)Nc4ccc(C(F)(F)F)cc4)c(=O)n3c2)cc1", "Inhibition": -2.75}]}]}
